# Data as given in PubChem BioAssay AID2221 (Broad Institute, 2009).
# Among all 290,000 compounds or so, about 2,200 (0.76%) were called active. Shown is part of a subset that was picked to be rich in actives. Values without a mark were called inactive. No stated cut-off is given here; in the data, active means inhibition above about 30%; inconclusive means no clear call, values can overlap the other calls; inactive means below that.
# Molecular target: Protein RecA (Mycobacterium tuberculosis (strain ATCC 25618 / H37Rv)) (UniProt P9WHJ3)
# Sequence (P9WHJ3 whole entry, looked up): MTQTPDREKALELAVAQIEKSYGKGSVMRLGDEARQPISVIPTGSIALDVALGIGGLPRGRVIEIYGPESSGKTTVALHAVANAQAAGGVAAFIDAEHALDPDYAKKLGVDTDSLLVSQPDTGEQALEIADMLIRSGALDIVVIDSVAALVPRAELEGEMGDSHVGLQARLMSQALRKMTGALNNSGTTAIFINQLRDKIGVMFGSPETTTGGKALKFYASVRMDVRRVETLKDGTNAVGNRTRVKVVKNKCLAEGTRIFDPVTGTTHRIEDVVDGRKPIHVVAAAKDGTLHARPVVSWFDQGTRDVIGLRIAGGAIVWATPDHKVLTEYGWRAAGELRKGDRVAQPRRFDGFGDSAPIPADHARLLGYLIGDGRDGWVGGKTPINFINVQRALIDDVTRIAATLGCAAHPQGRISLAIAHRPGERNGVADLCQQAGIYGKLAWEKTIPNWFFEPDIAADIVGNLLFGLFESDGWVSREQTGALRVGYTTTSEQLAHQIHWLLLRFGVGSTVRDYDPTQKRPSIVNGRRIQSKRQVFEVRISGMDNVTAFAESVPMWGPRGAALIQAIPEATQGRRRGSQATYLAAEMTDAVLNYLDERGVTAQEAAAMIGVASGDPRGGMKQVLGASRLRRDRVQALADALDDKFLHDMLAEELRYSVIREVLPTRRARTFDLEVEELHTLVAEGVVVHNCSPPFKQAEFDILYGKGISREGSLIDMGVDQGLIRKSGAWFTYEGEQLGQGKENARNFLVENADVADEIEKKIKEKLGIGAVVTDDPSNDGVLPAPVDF
# Experiment: Mtb RecA intein splicing inhibitors, primary screen, biochemical, fluorescence, HTS (AID 2221);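 further: 0% = vehicle wells and 100% = reference inhibitor control wells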
# Conditions: cell-free RecA intein splicing, hits give high values, concentration not given here
row,Compound,inhibition
1,O=C(C1CCCN(S(=O)(=O)c2ccc([N+](=O)[O-])cc2)C1)N1CCCCC1 (stereo not given),-2.27%
2,CCOC(=O)c1cc(S(=O)(=O)NCCc2ccc(OC)c(OC)c2)cn1C,-0.521%
3,CC(C)(C)C1CCC(C(=O)NCC(c2cccs2)N2CCOCC2)CC1 (stereo not given),4.62%
4,Cc1ccc(CN2CCN(c3ncccn3)CC2)c(C)c1,0.612%
5,O=C(CCC(=O)N/N=C/c1ccc(Br)o1)N/N=C/c1ccc(Br)o1,-0.217%
6,COC(=O)c1sc(SC)c(S(=O)(=O)C(C)C)c1N/N=C(\C#N)S(=O)(=O)c1ccccn1,3.07%
7,Cc1ccccc1Nc1c([N+](=O)[O-])ccc2nonc12,-1.72%
8,CCCc1[nH]nc2c1C(c1ccc(Br)s1)C(C#N)=C(N)O2 (stereo not given),56% (active)
9,S=C(Nc1ccc(Cl)cc1Cl)N1CCCC1,-0.599%
10,COC(=O)CC1=NN(c2nc(C)cc(C)n2)C(=O)C1,36.2% (active)
11,CC(=O)N1CCN(C(=O)C2(NC(=O)Nc3ccc(C)cc3)CCCCC2)CC1,-0.697%
12,Cc1nn(-c2ccccc2)c(C)c1NC(=O)COC(=O)c1cc(Cl)ccc1O,0.496%
13,COc1ccc(C(=O)NNC(=S)NC(=O)c2ccccc2)cc1,7.5%
14,COc1ccc2c(c1)C(=C(C#N)C#N)C(=O)N2CCc1ccccc1,61.5% (active)
15,CC1(C)CC(=O)C(N=Nc2ccc(S(=O)(=O)N3CCCCCC3)cc2)=C(O)C1,-0.925%
16,CCOC(=O)c1ccccc1C(=O)N1CCOCCOCCOCC1,0.452%
17,O=C(Nc1n[nH]c(C(F)(F)F)n1)c1cccs1,51.9% (active)
18,CC1(C)CC(=O)c2cnc3nc4ccccc4n3c2C1,-0.669%
19,O=C(O)/C=C/C(=O)Nc1ccc(F)cc1F,0.519%
20,CCOc1ccccc1Nc1ccc2nonc2c1[N+](=O)[O-],2.95%
21,O=C(CN1C(=O)C2C3C=CC(C3)C2C1=O)Nc1nc(-c2ccccn2)cs1 (stereo not given),-1.82%
22,O=C(CN1C(=O)CC(c2ccccc2)=Nc2ccccc21)NC1CCCCC1,-1.07%
23,O=C(c1[nH]ncc1-c1ccc(Cl)cc1)C1CO1 (stereo not given),33% (active)
24,CC(=O)c1c(N2CCN(c3ccc(F)cc3)CC2)nc(=S)n(-c2ccccc2)c1C,-0.168%

row,Compound,inhibition
1,O=C(Cc1ccc2c(c1)CCCC2)Nc1ccccc1Cl,5.79%
2,Cc1cc(C)n2nc(C(=O)NC(C)(C)C)nc2n1,-3.67%
3,Cc1cc(C(=O)N/N=C/c2ccccc2[N+](=O)[O-])c(C)o1,-1.48%
4,COc1ccc(-c2cc(C(F)(F)F)nc(NCc3cccnc3)n2)cc1,-1.1%
5,COc1ccc(C2C(C#N)=C(N)Oc3cc(N)ccc32)cc1OC (stereo not given),-13.5%
6,O=C(CCN1C(=O)[C@@H]2Cc3ccccc3CN2C1=O)NCc1ccccc1,-0.00645%
7,O=C(O)CSc1c2c(nc3cc(C(=O)Nc4cccc(C(F)(F)F)c4)ccc13)CCCC2,45.1% (active)
8,O=C1c2oc3ccc(Br)cc3c(=O)c2C(c2cccc(F)c2)N1CCO (stereo not given),1.67%
9,O=C(NC1CCc2ccccc21)C12CN(Cc3ccccc3)CC1C(c1cccc([N+](=O)[O-])c1)=NO2 (stereo not given),8.13%
10,CC(C)(C)OC(=O)NC(Cc1ccccc1)C(=O)NC(CSC1CCCCO1)C(=O)NN (stereo not given),-1.13%
11,COc1ccc(-n2nnnc2CNC(=O)c2ccc3ccccc3c2)cc1,-1.28%
12,Cc1[nH]n(C)c(=O)c1C(=O)c1c(-c2c(Cl)cccc2Cl)noc1C,77.1% (active)
13,CN(c1ccccc1)c1ccc([N+](=O)[O-])c2nonc12,63.5% (active)
14,COc1ccccc1-n1nnnc1S(=O)(=O)Cc1ccc(Cl)cc1,81.5% (active)
15,Cc1ccc(C(=O)N/N=C/c2cccc3ccccc23)cn1,0.625%
16,Cc1cc(C)n2nc(SCC(N)=O)nc2n1,-1.48%
17,COc1ccc(-c2nnc(SCC(=O)c3ccc4c(c3)OCCO4)o2)cc1,0.107%
18,CC1=NN(c2ccc(Cl)c(C(=O)O)c2)C(=O)/C1=C/c1ccc(-c2ccccc2[N+](=O)[O-])o1,7.48%
19,COc1ccc(-c2[nH]nc3c2C(c2ccncc2)C(C#N)=C(N)O3)cc1 (stereo not given),69.7% (active)
20,O=C(CN1CCc2cc3c(cc2C1)OCCCO3)Nc1ccccc1,1.99%
21,CCc1cccc(C)c1NC(=O)COC(=O)CNC(=O)c1cccs1,-3.74%
22,COc1ccc(NC(=O)CCCNC(=O)Cn2cnc3sc4c(c3c2=O)CCCC4)cc1OC,1.78%
23,CCOC(=O)c1c(C)[nH]c(C)c1S(=O)(=O)N(C)CC(=O)Nc1ccccc1C,-2.47%
24,CN(C)S(=O)(=O)c1ccc(C(=O)NCCN=C2NS(=O)(=O)c3ccccc32)cc1,-1.53%

row,Compound,inhibition
1,COc1ccc(N(C(=O)c2snc(C(N)=O)c2N)C(C(=O)NC2CCCC2)c2ccc(C)o2)c(OC)c1 (stereo not given),5.96%
2,COC(=O)C1=C(C(=O)OC)C(c2cc([N+](=O)[O-])ccc2O)c2sc(=O)[nH]c2S1 (stereo not given),-7.2%
3,Cc1ccc(Nc2cc(C)nc3c(C)ccc([N+](=O)[O-])c23)cc1,63.3% (active)
4,O=C(c1nnc(-c2ccc(Cl)cc2)o1)C1CCCC1,-10.3%
5,COc1ccccc1CN1CCCC(N2CCN(c3ccc(F)cc3)CC2)C1 (stereo not given),1.51%
6,CN(C)S(=O)(=O)c1ccc2oc(SCC(=O)Nc3ccccc3F)nc2c1,-2.69%
7,Cc1cc(/C=C2/SC(=O)N(CC(=O)OC(C)C)C2=O)c(C)n1C,-2.4%
8,CC(NC(=O)c1ccco1)c1ccc2c(c1)OCO2 (stereo not given),-3.46%
9,CC(=O)Nc1ccc(N2C(=O)CC(Sc3nccc(C)n3)C2=O)cc1 (stereo not given),-1.08%
10,CCN(CC)S(=O)(=O)c1ccc(Cl)c(NC(=O)c2ccncc2)c1,-0.0873%
11,Cc1csc(CN(C)C(=O)CC2C(=O)NCCN2CC(C)(C)C)n1 (stereo not given),-5.7%
12,COc1cccc(N2C(=O)CN(Cc3ccccc3)C2=S)c1,0.665%
13,O=C(NCCc1ccccc1)Oc1ccc(Cl)cc1,6.61%
14,COc1cccc(/C=N/Nc2ncc(C(F)(F)F)cc2Cl)c1O,-2.37%
15,Cn1c(=O)c2c(-c3cccc(Br)c3)c(C#N)c(N)nc2n(C)c1=O,-11.9%
16,O=C(CCN1C(=O)/C(=C/c2cccs2)SC1=S)NNC(=O)c1cccc(O)c1,-2.74%
17,COc1ccccc1N1CCN(S(=O)(=O)c2ccc(Cl)cc2)CC1,13.3%
18,O=C1COc2ccc(S(=O)(=O)Nc3ccc(OC(F)(F)F)cc3)cc2N1,-0.276%
19,Nc1[nH]c(=S)nc2nc(-c3ccccc3)c(-c3ccccc3)nc12,-3.24%
20,Cc1cccc(NC(=S)Nc2ccc3cn[nH]c3c2)c1,3.44%
21,CCOC(=O)N1CCN(C(c2cccnc2)c2ccc3cccnc3c2O)CC1 (stereo not given),9.76%
22,Cc1ccc(CNC(=O)CCN2C(=O)[C@@H]3Cc4ccccc4CN3C2=O)cc1,58% (active)
23,O=C(O)c1cccc(N2C(=O)Nc3ccccc3N2O)c1,-5.4%
24,CSc1ccccc1NC(=O)C(C)N1C(=O)c2ccccc2S1(=O)=O (stereo not given),1.38%

row,Compound,inhibition
1,COc1ccccc1OCCCCCCN1CCN(C)CC1,-1.55%
2,Cn1cnc2c1c(=O)n(Cc1ccccc1C#N)c(=O)n2C,-5.24%
3,CC1=NNC(=O)C1CCC(=O)N/N=C\c1cccc(Cl)c1 (stereo not given),-2.34%
4,O=C(N/N=C/c1ccc2c(c1)OCO2)C(=O)N1CCCC1,-2.18%
5,O=C(Cc1ccccc1)Nc1ccc(C(=O)Nc2ccccc2C(=O)O)cc1,0.81%
6,COc1ccc(N2CCN(C(=O)COc3ccc4c(C)cc(=O)oc4c3)CC2)cc1,-4.41%
7,O=S(=O)(Nc1n[nH]c(C(F)(F)F)n1)c1ccccc1,-1.49%
8,N#Cc1c(-c2ccccc2)cc(-c2ccccc2)nc1SCC(=O)O,0.292%
9,COC(=O)N(NC(=O)C(O)(C(C)C)C(C)C)c1ccccc1,-3.28%
10,CCN(C(=O)CSc1nnnn1-c1ccccc1OC)C1CCS(=O)(=O)C1 (stereo not given),-4.51%
11,Cc1oc2c(c1C(=O)N1CCOCC1)C(=O)c1ccccc1C2=O,86% (active)
12,CN(C)c1ccc(NC(=O)c2ccncc2)c2ccccc12,32.8% (active)
13,COc1cc(C2C(C#N)=C(N)Oc3n[nH]c(-c4ccccn4)c32)cc(OC)c1OC (stereo not given),17.2%
14,CCOC(=O)c1ccc(Nc2cc3ccccc3c(=O)[nH]2)cc1,62.4% (active)
15,C=CCOC(=O)C1=C(C)OC(N)=C(C#N)C1c1ccc(F)cc1 (stereo not given),5.83%
16,CCC(c1nnnn1Cc1ccccc1)N(Cc1cc2cc(OC)ccc2[nH]c1=O)CC1CCCO1 (stereo not given),-10.9%
17,CCCCOC(=O)CNc1nnc(SCC(=O)OCC)[nH]c1=O,77.5% (active)
18,O=C(CCCN1C(=O)/C(=C\c2ccccc2)SC1=S)Nc1ccccc1O,-1.47%
19,COc1ccc(CCNC(=O)CCC(=O)NC2CCCCC2)cc1OC,-0.371%
20,CCOC(=O)c1sc(NC(=O)CCN2CCOCC2)c(C(=O)OCC)c1C,2.17%
21,Cn1c2ccccc2n2c(=O)c(=O)n(CC(=O)c3ccc(F)cc3)nc12,-7.28%
22,O=C(CCN1C(=O)[C@@H]2Cc3ccccc3CN2C1=O)NCCc1ccccc1,-9.37%
23,CCOC(=O)c1c(C)[nH]c2c1-c1ccccc1C(=O)C2=O,97.6% (active)
